Bioassay records (PubChem BioAssay)
Methyltransferases: Primary Screen for Target Class Profiling of Small Molecule Inhibitors of Methyltransferases | calls only at 40 µM | purified enzyme, MTase-Glo SAH luminescence; hits give low values | hit rate 3.9% among 25,000; call rule not given here
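Each enzyme was assayed with SAM and its substrate. SAH formation detected by MTase-Glo luminescence; single-point 40 uM screen[…].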
Active calls of the source: *; i = inactive; + = active, no number; ! = not active in a repeat. The sample as a whole holds a higher share of hits than the screen did. On the % scale 0 is the no-effect control and ±100 the full control effect.

SMILES	Methyltransferases
CCOCCCNC(=O)C1c2c(n(C)c3ccccc23)SCC(=O)N1Cc1ccc(C)cc1 (stereo not drawn)	i
CCCn1c(=O)c2ccc(C(=O)NCC(C)C)cc2n2c(=O)n(CC(=O)c3cccc(Cl)c3)nc12	i
CCOC(=O)C1CCN(c2nc3c(S(=O)(=O)c4ccccc4)nnn3c3ccccc23)CC1	i
CCOC(=O)c1cccc(NC(=O)Cn2c(=O)oc3cc(S(=O)(=O)N4CCCC4)ccc32)c1	i
O=[N+]([O-])c1ccc(-[n+]2nc(-c3ccccc3)nn2-c2ccc(I)cc2)cc1	+
NC[C@H](O)c1ccc(O)c(O)c1	+
N#CC(C#N)=C(N)/C(C#N)=C/c1ccc(O)cc1	i
COc1ccc(CNC(=O)c2cc3n(n2)CC(C)(C(=O)NC2CCCCCC2)N(C)C3=O)cc1OC (stereo not drawn)	i
COc1ccc(OC)c2c1cc1n2CC(C)(C(=O)NC2CCCCC2)N(Cc2ccc(F)cc2)C1=O (stereo not drawn)	i
COc1cc2c(cc1OC)CN(C(=O)/C=C/c1c(-c3ccccc3)n(C)c3ncccc13)CC2	+
Cc1c[nH]c2nccc(Oc3c(F)cc(Nc4cc(Cl)nc(N)n4)cc3F)c12	+
COc1cc(O)c2c(c1Cl)CC(C)OC2=O (stereo not drawn)	i
Clc1ccc(Cn2c(Cc3ccccc3)nc3ccccc32)cc1	+
Cc1ccc(Cl)cc1N1C(=O)c2cc(C(C)(C)C)nn2CC1(C)C(=O)NC1CCCCC1 (stereo not drawn)	i
CCC(=O)Nc1cccc(Oc2nc(Nc3ccc(N4CCN(C)CC4)cc3OC)ncc2Cl)c1	i
CN1CCCN(CC(=O)N2CCCC(c3ccc(C(=O)O)cc3)C2)CC1 (stereo not drawn)	i
CC(C)N(CCCNC(=O)Nc1ccc(C(C)(C)C)cc1)C[C@H]1O[C@@H](n2ccc3c(N)ncnc32)[C@H](O)[C@@H]1O	+!
CCCN1C(=O)c2ccc(-c3ccco3)n2CC1(C)C(=O)NCc1ccc(Cl)cc1 (stereo not drawn)	i
Cc1cccc(CNC(=O)c2cc3n(n2)CC(C)(C(=O)NCCC(C)C)N(C)C3=O)c1 (stereo not drawn)	i
CCCSCCCN1C(=O)c2cc3occc3n2CC1(C)C(=O)NC1CCC(C)CC1 (stereo not drawn)	i
COc1ccccc1CCNC(=O)c1ncn2c1C(=O)N(C1CC1)C(C)(C(=O)NC1CCCC1)C2 (stereo not drawn)	i
CC(C)OCCCn1c(=O)c2cc(Cl)ccc2n2c(SCc3ccccc3F)nnc12	i
Cc1ccc(Cn2c(=O)c3ccccc3n3c(CCC(=O)NCCCN4CCOCC4)nnc23)cc1	i
CCOC(=O)c1cc2n(n1)CC(C)(C(=O)NC1CCCC1)N(c1cccc(OC)c1)C2=O (stereo not drawn)	i
COC(=O)C1=CO[C@@H](O[C@@H]2O[C@H](CO[C@@H]3O[C@H](COC(=O)/C=C/c4cc(OC)c(O)c(OC)c4)[C@@H](O)[C@H](O)[C@H]3O)[C@@H](O)[C@H](O)[C@H]2O)[C@@H]2C(CO)=CC[C@H]12	+
SMILES	Methyltransferases
CCCN1C(=O)c2c(C(=O)NCc3cccc(C)c3)ncn2CC1(C)C(=O)NCc1ccc(OC)cc1 (stereo not drawn)	i
CCC(C)NC(=O)c1ccc2c(=O)n(Cc3ccccc3)c3nn(Cc4ccccc4Cl)c(=O)n3c2c1 (stereo not drawn)	i
COc1cc(/C=C/C(=O)O[C@H]2[C@H](O)[C@@H](CO)O[C@@]2(CO)O[C@H]2O[C@H](CO)[C@@H](O)[C@H](O)[C@H]2O)cc(OC)c1O	i
CC(C)CCN1C(=O)c2cc3sccc3n2CC1(C)C(=O)NC1CCCCCC1 (stereo not drawn)	i
O=c1c2ccccc2n2c(-c3ccccc3F)nnc2n1Cc1ccc(F)cc1	i
Cc1ccc(C(=O)Cn2nc3n(CCC(C)C)c(=O)c4ccc(C(=O)NC5CCCC5)cc4n3c2=O)cc1	i
CC(C)NC(=O)c1ccc2c(=O)n(C(C)C)c3nn(Cc4cccc(F)c4)c(=O)n3c2c1	i
CN(C)CCOC(c1ccccc1)c1ccccc1	i
Cc1ccc(C)c(N2CCN(C(=O)CCc3nnc4n(CCC(C)C)c(=O)c5ccccc5n34)CC2)c1	i
COc1ccc(-c2cc3n(n2)CC(C)(C(=O)NCc2ccccc2OC)N(Cc2ccccc2Cl)C3=O)cc1 (stereo not drawn)	i
CC1(C)CCC(CN2CCN(c3ccc(C(=O)NS(=O)(=O)c4ccc(NCC5CCOCC5)c([N+](=O)[O-])c4)c(Oc4cnc5[nH]ccc5c4)c3)CC2)=C(c2ccc(Cl)cc2)C1	+
CC(C)(C)c1ccc(-c2nc3ccccc3[nH]2)cc1	+
CN(C)CCCc1cc(C(=O)Nc2ccc(-c3ccncc3)cc2)ccc1O	+
CCCN1C(=O)c2cc(-c3ccc(OC)cc3)nn2CC1(C)C(=O)NC1CCCCC1 (stereo not drawn)	i
COC(=O)c1ncn2c1C(=O)N(Cc1ccccc1Cl)C(C)(C(=O)NC1CCCCC1)C2 (stereo not drawn)	i
CC(C)CCN1C(=O)c2cc3occc3n2CC1(C)C(=O)NC1CCCCC1 (stereo not drawn)	i
O=c1c2ccccc2n2c(-c3ccc(Br)cc3)nnc2n1Cc1ccc(F)cc1	i
Cc1ccc(Cl)cc1NC(=O)CSc1nnc2[nH]c(=O)c(C)nn12	i
CCC(C(=O)N(C)Cc1ccc(OC)c2ncccc12)n1cccn1 (stereo not drawn)	i
CC(C)c1ccc(NC(=O)Cn2c(=O)oc3cc(S(=O)(=O)NCc4ccccc4)ccc32)cc1	+
CCCC1c2ccc(C)n2CCN1C(=O)Nc1ccc(C)c(C)c1 (stereo not drawn)	i
O=C1c2ccccc2C(=O)c2cc(S(=O)(=O)NC3CCCCC3)ccc21	i
